High-throughput results: PubChem BioAssay, National Center for Advancing Translational Sciences (NCATS)
Sampled rows, rich in hits. Any-hit rate of the full collection: about 13%.
Pf growth 48h = inhibits P. falciparum growth in the first generation, 48 h; P. falciparum luciferase growth in erythrocytes, 48 h; Potency, µM (top dose mostly 28.7 µM), inactives show top-dose activity change, negative = inhibition, actives largely listed as inhibitors; 310,000 compounds, 5.9% hits; AID 504832; further: potency means the concentration at half of the fitted maximal effect
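First compound was added to culture medium, then infected red cells at 0.1% parasitemia and 2% hematocrit (final). After incubation at 37 C under 5% CO2, luciferase detection reagent was dispensed and light output recorded.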
Pf growth 96h = inhibits malaria parasite growth, 96 h. P. falciparum luciferase reporter growth, 96 h. Potency, µM (titrated, usually from 28.7 µM), for the others: at the highest dose activity change, negative = inhibition, most hits filed as inhibitors. 320,000 compounds, 6.9% hits. AID 504834; further: potency means the concentration at half of the fitted maximal effect
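Readout is luminescence from an integrated firefly luciferase in P. falciparum. Red cells, 2% hematocrit and 0.05% parasitemia final, were cultured with compound through two parasite generations (96 hours) at 37 C, 5% CO2.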
HCMV inh = human cytomegalovirus inhibition | 410,000 compounds, 4.5% hits | HFF cells, HCMV-luciferase reporter, 72 h; hits give low values | activity change, negative = inhibition, % at 57.5 µM; in the data active means activity change below about -60%; inconclusive means no clear call, values can overlap the other calls; inactive means above about -39%
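Compounds were evaluated in HFFs infected with an HCMV luciferase reporter virus (MOI 1 PFU/cell). Luciferase in lysates collected 72 h post infection served as the replication measure.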
HCV inhibitor = blocks hepatitis C virus; 340,000 compounds, 3.4% hits; AID 651820; Potency, µM (series often up to 41.8 µM), for inactives: at the highest dose activity change, negative = inhibition, usual class: inhibitors; Huh7.5.1 HCVcc-Cre infection, luciferase reporter, 44 h; further: potency means the concentration at half of the fitted maximal effect
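Cells (1,000/well) were plated 4 h before compound, then infected with HCVcc-Cre virus (~0.5 moi). After 44 h further culture, infection was read as luciferase luminescence following a 15 min substrate incubation at room temperature.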
The depositor's hits bear a star; u = inconclusive; x = not tested or not shown; + = active, no number; [ ] = another dose, or the depositor's remark. Unless noted, the call rests on the fitted dose curve; in most records, active means well fitted inhibition curve with a large enough effect; inconclusive means small, poorly fitted or top-dose-only effect, or another doubt; inactive means no such curve, though single readings can be large or run the other way. On the % scale 0 is the no-effect control and ±100 the full control effect.

SMILES | Pf growth 48h | Pf growth 96h | HCMV inh | HCV inhibitor
CCOCCC(=O)Nc1ccc2c(c1)c(=O)n(C)n2Cc1cccc(C(F)(F)F)c1 | x | x | -62* | x
COc1cccc(N(C(=O)Cn2nnc(-c3cccs3)n2)C(C(=O)NC2CCCCC2)c2ccncc2)c1 (stereo unspecified) | -14% | u | -17 | 15%
COc1ccccc1Nc1nc(N)nc(CSc2nc(C)cc(C)n2)n1 | -39% | x | 6 | u
CC1C(=O)N2CCCc3cc(NC(=O)C(=O)NCCN4CCOCC4)cc1c32 (stereo unspecified) | 20% | 25% | -5 | 21%
CCOC(=O)C1=C(CNCCc2ccc(Cl)cc2)NC(=O)NC1c1cccc([N+](=O)[O-])c1 (stereo unspecified) | u | 17% | -6 | u
COc1ccc(-c2cn3c(C)c(C(=O)N4CCN(c5ccc(F)cc5)CC4)sc3n2)cc1 | x | 47% | 36 | -7%
CCOc1ccc(-c2nnc(SCC(=O)NCc3ccc(C)cc3)nc2-c2ccc(OCC)cc2)cc1 | x | x | 81 | x
CC(C)CN(CCNC(=O)CN1C(=O)COc2ccc(S(=O)(=O)N3CCC(C)CC3)cc21)CC(C)C | u | 12µM* | -13 | 8%
CCOc1ccc(C2C(C(N)=O)=C(C)Nc3nc(SCc4ccccc4F)nn32)cc1 (stereo unspecified) | x | x | -22 | x
COC(=O)CCCC1=CC2=C(c3ccccc3)C(=O)C(C)(OC(=O)C3CCCC3)C(=O)C2=CN1C1CCCCC1 (stereo unspecified) | 10µM* | u | -2 | u
COc1ccc(S(=O)(=O)Nc2cccc3ccc(O)cc23)cc1 | x | x | u | -4%
COc1cc2c(cc1OC)C(NC(=O)C(F)(F)F)C/C2=N\O (stereo unspecified) | 13µM* | 13% | 8 | -9%
COc1ccc(N2CCN(Cc3nc4c(c(=O)[nH]c(=O)n4C)n3Cc3ccccc3F)CC2)cc1 | x | x | -10 | x
Cc1ccc(-c2noc(C3CCCN(C(=O)c4ccccc4Br)C3)n2)cc1 (stereo unspecified) | 0% | u | u | 10µM*
COc1ccc2c(c1)cc1c(=O)n(CC(=O)NC(C)C)nc(C)n12 | x | x | -3 | x
CC(C)(C)c1ccc(C(=O)Nc2cccc(C(=O)N3CCOCC3)c2)cc1 | 75% | -38% | u | 5.6µM*
CCn1c(=NC(=O)CS(=O)(=O)c2ccc(F)cc2)sc2cccc(OC)c21 | 12µM* | u | u | u
Cc1ccccc1OCC(=O)Nc1ccccc1C(=O)OCc1cc(=O)n2ccsc2n1 | x | x | 46 | x
CC(=O)Oc1ccc2c(C)c(CC(=O)N3CCN(C(=O)C4COc5ccccc5O4)CC3)c(=O)oc2c1C (stereo unspecified) | 12µM* | u | u | -24%
CC(C)C[C@@H](CN1CCCC1CN1C(=S)NC[C@@H]1Cc1ccc(O)cc1)N1C[C@H](Cc2ccccc2)N(CC2CCCCC2)C1=S (stereo partly specified) | x | x | -71* | 22µM*
CCOC(=O)C1(CC2CCCCO2)CCN(C(=O)Nc2ccccc2)CC1 (stereo unspecified) | u | -3% | -37 | 6%
COC(=O)c1cc2n3ccccc3c(C)c(-c3ccccc3)c-2c1C(=O)OC | x | 9.3µM* | 9 | u
COCCNC(=O)Cn1nc(-c2ccccc2F)ccc1=O | 16% | 3.7µM* | 14 | -12%
COc1ccc2[nH]c(C)c(CCNC(=S)Nc3ccc(C)cc3)c2c1 | u | u | -68* | u
CC1=C(C(N)=O)C(c2ccccn2)n2nc(-c3ccccc3Cl)nc2N1 (stereo unspecified) | 4% | 10µM* | 12 | 4%
SMILES | Pf growth 48h | Pf growth 96h | HCMV inh | HCV inhibitor
Cc1ccc(-c2cn3nc(N4CCCC(C(=O)Nc5ccc(F)cc5)C4)sc3n2)cc1 (stereo unspecified) | x | x | 0 | x
CCCCCCCCC[n+]1cccc2c3ccccc3ccc21 | 0.17µM* | 35% | x | 4.5µM*
CCCc1cc(=O)oc2cc(C)cc(OCC(=O)Nc3ccc(CN4CCOCC4)cc3)c12 | u | 8.3µM* | -38 | u
Cc1nnc(NC(=O)CSc2nc3c([nH]c4ccccc43)c(=O)n2-c2ccc(Cl)cc2)s1 | x | x | -13 | x
CCCCN(C(=O)Cc1ccc([N+](=O)[O-])cc1)C(C(=O)Nc1c(C)cccc1C)C(=O)c1ccc(OC)cc1 (stereo unspecified) | x | x | -29 | x
COC(=O)C1=C(c2ccccc2OCc2ccccc2)C[C@@H]2CC[C@H]1N2C(=O)NCc1ccc(N(C)C)cc1 | 6.6µM* | u | u | u
O=C(O)c1cccc(NS(=O)(=O)c2ccc3nnn(O)c3c2)c1 | 16% | 36% | 0 | 5%
O=C(C1CCN(S(=O)(=O)c2cccs2)CC1)N1CCN(c2ccccc2F)CC1 | x | x | 15 | x
CC(=O)Nc1ccc(S(=O)(=O)NCCN2CCNC2=O)cc1Cl | u | 7.4µM* | 5 | 14%
O=C(CNC(=O)c1ccc(Br)cc1)N/N=C/c1ccc[nH]1 | 30% | 9% | 7 | 2.5µM*
Cc1ccc(C)c(Nc2c([N+](=O)[O-])ccc3nonc23)c1 | -6% | -4% | 50 | -2%
CCc1c(C#N)c(SCCC(=O)Nc2ccc(C)cc2)nc2c1C(=O)CC(C)(C)C2 | u | x | -29 | 8.9µM*
O=[N+]([O-])c1ccc(-c2nc(NCc3cccnc3)c3ccccc3n2)cc1 | 1% | 15µM* | -16 | -15%
COC(=O)C1=C(C)N(Cc2ccc(C(F)(F)F)cc2)C(=NCc2ccc3c(c2)OCO3)NC1c1ccccc1 (stereo unspecified) | x | x | -100* | x
COc1ccc(NC(=O)COc2ccc(/C=C/c3cccc[n+]3C)cc2OC)cc1 | 0.93µM* | 5% | -29 | -20%
COc1ccccc1NC(=O)CN(C)S(=O)(=O)c1cc(C)ccc1OC | x | -24% | -16 | -8%
Cc1ccc(S(=O)(=O)N2CCN(C(=O)COC(=O)c3ccc(Br)o3)CC2)c(C)c1 | u | 6% | -30 | 7%
Cc1[nH]c2ccc3ncccc3c2c1C | 9% | u | -3 | 11µM*
CCOC(=O)c1c(NC(=O)CSc2nccn2C)sc(C(=O)NC)c1C | u | u | 22 | 10µM*
CN(C)c1ccc(CNC(=O)c2ccc(NC(=O)N3CCCCc4ccccc43)cc2)cc1 | x | x | 15 | x
COc1ccc(CN2COc3ccc4c(-c5ccccc5)cc(=O)oc4c3C2)cc1 | x | x | -9 | x
COc1ccc(C2C=C(c3ccc(C)cc3)Nc3ncnn32)cc1 (stereo unspecified) | 12µM* | -4%[5.75 µM] | -27 | -9%
COc1ccc(-c2nn(-c3ccccc3)cc2C(=O)NC(=S)Nc2cc(Cl)ccc2Cl)cc1 | 2.9µM* | 5.2µM* | 0 | 1%
COc1cccc(C(=O)N2CCC(C(=O)N3CCN(C)CC3)CC2)c1 | 32% | 19% | -2 | 5%
N#Cc1ccc(C(=O)Nc2ccn(-c3ccccc3)n2)cc1 | u | u | -75* | u
SMILES | Pf growth 48h | Pf growth 96h | HCMV inh | HCV inhibitor
COc1ccc(N2CCC[C@@H]2/C=C/C(=O)OC(C)(C)C)cc1 | x | x | 24 | x
CCn1c(=O)c2sccc2n2c(CCC(=O)Nc3ccc(OC)cc3OC)nnc12 | x | x | -6 | x
CCOc1ccccc1NC(=O)Cn1c(=O)n(CCC(C)C)c(=O)c2cccnc21 | x | x | 21 | x
COc1ccc2oc(=O)c(C(=O)N3CCN(c4ccc(C)cc4)CC3)cc2c1 | x | x | -18 | x
Cc1csc(NC(=O)NCC2CCCC(CNC(=O)Nc3nc(C)cs3)C2)n1 (stereo unspecified) | 12µM* | u | 39 | u
Cc1c(C(=O)Nc2ccc3c(c2)OCO3)sc2nc(-c3ccccc3)cn12 | 13µM* | u | -37 | 4µM*
